In PubChem BioAssay AID1851 (National Center for Advancing Translational Sciences (NCATS), 2009):
Out of some 16,000 compounds screened, about 5,700 (36%) were called active. Not shown: some 24% with an inconclusive outcome. The list shows a part of the results. A number with no mark means an inactive call. The call rests on the fitted dose curve; in most records, active means well fitted curve in the direction sought with a large enough effect; inconclusive means small, poorly fitted or top-dose-only effect, or effect the other way; inactive means no such curve, though single readings can be large or run the other way. Square brackets hold non-standard residues; d marks the D form. Peptide text beside a SMILES is read from it. * marks the point of attachment. ξ: configuration not given here. Cbz = O=C(OCc1ccccc1)*; OBn = c1ccc(CO*)cc1; ξP = O=C(O)C1CCCN1

Target: Cytochrome P450 1A2 (Homo sapiens) (UniProt P05177)
Sequence (P05177 whole entry, looked up): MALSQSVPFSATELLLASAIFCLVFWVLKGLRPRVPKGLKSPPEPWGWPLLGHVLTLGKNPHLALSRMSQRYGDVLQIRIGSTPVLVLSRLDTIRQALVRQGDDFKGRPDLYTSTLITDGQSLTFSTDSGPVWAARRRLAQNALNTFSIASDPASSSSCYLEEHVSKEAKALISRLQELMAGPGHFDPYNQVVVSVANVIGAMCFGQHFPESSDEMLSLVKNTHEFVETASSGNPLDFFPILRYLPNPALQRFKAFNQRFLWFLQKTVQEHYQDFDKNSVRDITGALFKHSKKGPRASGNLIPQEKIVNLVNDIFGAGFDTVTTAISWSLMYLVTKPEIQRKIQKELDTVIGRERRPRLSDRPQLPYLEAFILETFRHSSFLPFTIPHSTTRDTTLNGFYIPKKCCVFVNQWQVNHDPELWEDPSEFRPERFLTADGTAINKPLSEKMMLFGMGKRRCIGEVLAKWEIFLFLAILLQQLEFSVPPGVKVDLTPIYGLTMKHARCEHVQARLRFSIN
Experiment: Cytochrome panel assay with activity outcomes
Conditions: recombinant CYP, pro-luciferin dealkylation, luminescence, p450-cyp1a2; series mostly up to 57.1 µM; activity, negative = inhibition: at the top concentration
On the % scale 0 is the no-effect control and ±100 the full control effect.

| Compound | activity, negative = inhibition | AC50 |
| --- | --- | --- |
| Cc1sc(NC(=O)c2ccco2)c(C(c2cccnc2)N2CCN(C)CC2)c1C (stereo not drawn) | -7.13% | – |
| CCc1ccc(-c2cc(C(F)(F)F)n3nc(C(=O)Nc4cnn(Cc5ccccc5C)c4)cc3n2)s1 | -8.63% | – |
| Nc1ncnc2c1nc(Br)n2[C@@H]1O[C@H]2COP(=O)(O)O[C@@H]2[C@H]1O | -8.7% | – |
| CCn1c(C)nc2cc(C(=O)NNS(=O)(=O)c3ccccc3F)ccc21 | – | 25100 nM (active) |
| CCN1CCN(c2nc3c(c(=O)[nH]c(=O)n3C)n2CCCSc2ncccn2)CC1 | 4.05% | – |
| CCOC(=O)C1=C(N)n2c(s/c(=C\c3ccco3)c2=O)=C(C(=O)OCC)C1c1ccco1 (stereo not drawn) | -56% | – |
| CC(C(=O)NCc1ccc2c(c1)OCO2)N1c2cccc3cccc(c23)S1(=O)=O (stereo not drawn) | – | 1780 nM (active) |
| COc1ccc(CNc2ccnc(-c3c(C)noc3C)n2)c(OC)c1 | – | 1260 nM (active) |
| O=C(CN1CCc2ccccc21)NC(=O)NCc1ccco1 | – | 6310 nM (active) |
| O=C1c2ccccc2C(=O)N1C[C@]1(C(=O)O)NCCS1(=O)=O | -5.5% [at 2.29 µM] | – |
| COc1ccccc1CNc1nc(-c2ccc(N(C)C)cc2)nc2ccccc12 | – | 2510 nM (active) |
| Cc1c(/N=C/c2ccco2)n(Cc2ccccc2)c2ccccc12 | – | 1120 nM (active) |
| Cn1cccc1C(=O)N1CCC2(CC1)CN(c1ccncc1)C2 | 0.971% | – |
| COCCNc1ncnc2ccc(-c3cccnc3)cc12 | – | 200 nM (active) |
| COc1ccccc1-c1nnc(NC(C)=O)s1 | – | 1260 nM (active) |
| COc1cccc(-c2nccc(NCc3cccs3)n2)c1 | – | 200 nM (active) |
| CCN(CC)c1ccc2cc(C(C)=O)c(=O)oc2c1 | – | 891 nM (active) |
| CO[C@H]1COC(=O)[C@H]2CCCN2C(=O)[C@@H](C)COC(=O)C/C=C\[C@@H]1C | -1.05% [at 11.4 µM] | – |
| CC(=O)NCCNc1nc(-c2cccc(NS(C)(=O)=O)c2)nc2ccccc12 | – | 15800 nM (active) |
| CC(C)NC(=O)N1CCC2(CC1)CCN(C(=O)c1cccn1C)CC2 | – | inactive |
| CCCCN(CC)S(=O)(=O)c1ccc(C(=O)Nc2nnc(CSC)o2)cc1 | -27.9% | – |
| NC(=O)c1ccc(N2CCCCC2)c(N2C(=O)C3CC=CCC3C2=O)c1 (stereo not drawn) | 13.4% | – |
| Nc1ncnc2c1ncn2C[C@@H](O)C(=O)O | -12.5% [at 11.4 µM] | – |

| Compound | activity, negative = inhibition | AC50 |
| --- | --- | --- |
| N[C@@H](C(=O)O)c1ccc(C(=O)O)cc1 | 3.94% | – |
| CCN1CCCC1CNC(=O)C(=O)Nc1ccc(OC)cc1 (stereo not drawn) | -24.6% | – |
| c1ccc2cc(-c3cc(-c4cc(-c5ccc6ccccc6c5)on4)no3)ccc2c1 | – | 1580 nM (active) |
| COc1ccc(S(N)(=O)=O)cc1C(=O)NCCCN1CCN(c2cccc(Cl)c2)CC1 | -15% | – |
| NC(=S)NCCC[C@@H](N)C(=O)O | -14.7% | – |
| O=C(OC1CCN(c2ncc(C(F)(F)F)cc2Cl)CC1)c1ccccc1 | -17.9% | – |
| CC(=C/c1ccccc1)/C=N/n1cnnc1 | – | 2000 nM (active) |
| Cc1noc(C)c1C(=O)N1CCC2(CCN(C(=O)Nc3ccccc3)CC2)CC1 | -8.72% | – |
| Cc1cc(O)c(/C=N/Nc2cccc(Cl)c2)c(=O)o1 | – | 2240 nM (active) |
| Cc1c(-n2cc(C(=O)c3cc(Cl)ccc3O)cc(C#N)c2=O)c(=O)n(-c2ccccc2)n1C | -29.7% | – |
| CSc1nnc(-c2sc(-c3ccccc3)nc2C)n1C | – | 11200 nM (active) |
| CC(=O)c1[nH]c(C)c(C(C)=O)c1C | – | 708 nM (active) |
| Cc1cc(N2CCN(C)CC2)nc2ccc(NC(=O)CCC(=O)NCc3ccco3)cc12 | – | 1260 nM (active) |
| Nc1ncnc2c1ncn2[C@@H]1O[C@@H](C(=O)NC2CC2)[C@H](O)[C@@H]1O | -6.9% | – |
| CC(=O)[C@@H]1CC[C@@H]2[C@@H]3C[C@H](C)C4=CC(=O)CC[C@@]4(C)[C@H]3[C@H](O)C[C@]21C | -9.89% [at 25.6 µM] | – |
| COc1ccc(C(C(=O)NC2CCCC2)N(C(=O)c2snc(-c3ccc(F)cc3)c2N)c2ccc(F)cc2)cc1 (stereo not drawn) | -15.3% | – |
| O=C(O)c1cc(N=Nc2ccc([N+](=O)[O-])cc2)ccc1O | -15.2% [at 2.29 µM] | – |
| COc1cccc(Nc2ncc3nc(C)c(=O)n(C4CC4)c3n2)c1 | – | 1260 nM (active) |
| Cc1cnc(CNc2ncnc3ccc(-c4ccccc4Cl)cc23)cn1 | – | 6310 nM (active) |
| COc1ccc(Cc2nc3ccc(S(=O)(=O)N4CCOCC4)cc3[nH]2)cc1OC | -7.49% | – |
| [O-][n+]1c(CN2CCCCC2)nc2cccc3c2c1-c1ccccc1-3 | – | 1580 nM (active) |
| CCCCNc1nc(-c2ccccc2)c(C(=O)OCC)cc1C#N | – | 4470 nM (active) |
| COc1cccc(Cn2c(=O)c(-c3cccc(C#N)c3)nc3cnc(N4CCN(C)CC4)nc32)c1 | -4.7% | – |

| Compound | activity, negative = inhibition | AC50 |
| --- | --- | --- |
| COc1ccccc1-c1nc(NCc2cccnc2)c2ccccc2n1 | – | 794 nM (active) |
| OC[C@@H]1O[C@@H](n2cnc3c(N[C@@H]4C[C@@H]5CC[C@H]4C5)ncnc32)[C@@H](O)[C@H]1O | -14.4% | – |
| O=C(Nc1cccc2nsnc12)c1ccc(-c2cccc(Cl)c2)o1 | – | 2000 nM (active) |
| Cc1cccc(C(=O)c2ccccc2C(=O)O)c1O | -1.11% | – |
| O=c1[nH]ncn2cccc12 | -0.646% | – |
| COc1cc(NC(=S)Nc2ccc(S(=O)(=O)N3CCOCC3)cc2)cc(OC)c1OC | – | 2510 nM (active) |
| Cc1ccc(-c2nc(-c3nccc4ccccc34)oc2-c2ccccc2)cc1 | – | 2510 nM (active) |
| CCn1c2ccccc2c2cc(NS(=O)(=O)c3ccccc3C)ccc21 | – | 3160 nM (active) |
| COCC(=O)N1CCC2(CC1)CCN(c1ccccn1)CC2 | -5.05% | – |
| CCN1CCN(C(=O)N[C@H](C(=O)N[C@@H]2C(=O)N3C(C(=O)O)=C(CSc4nnnn4C)CS[C@@H]23)c2ccc(O)cc2)C(=O)C1=O | – | inactive |
| C=CCc1ccccc1OC[C@H](O)CNC(C)C | – | 3160 nM (active) |
| Cc1ccc2nc(-c3ccccc3)cc(C(=O)NCCCn3ccnc3)c2c1 | – | 2820 nM (active) |
| CN(C)CC(CN(C)C)c1ccccn1 | -16.5% [at 11.4 µM] | – |
| Cc1cc2nc(CCN(C(=S)NCC(C)C)C3CCCC3)[nH]c2cc1C | – | 3160 nM (active) |
| COC(=O)[C@@]1(Cc2ccccc2)[C@H]2c3cc(C(=O)N4CCCC4)n(CC4CC4)c3C[C@H]2CN1C(=O)c1ccccc1 | -17.5% | – |
| O=C(/C=C/c1ccccc1)NNC(=O)c1cccnc1 | -8.85% | – |
| COc1cccc(Nc2ncc3ncc(=O)n(Cc4cccs4)c3n2)c1 | – | 1580 nM (active) |
| COc1ccccc1-c1nccc(NCc2ccccc2)n1 | – | 2510 nM (active) |
| O=C(CC1CCCCC1)N1CCC(c2nc(-c3ccc(S(=O)(=O)N4CCCC4)cc3)no2)CC1 | -1.32% | – |
| Cn1cc(C(=O)c2cccc(Cl)c2Cl)cc1C(=O)O | 4.13% | – |
| O=C(CNC(=O)OCc1ccccc1)NCC(=O)N1CCCC1C(=O)OCc1ccccc1 (stereo not drawn) (Cbz-Gly-Gly-[ξP]-OBn) | 4.12% | – |
| COc1ccccc1CN1CC[C@@]2(CCCN(S(C)(=O)=O)C2)C1 | -14.3% | – |
